Drawing on article PMC11062922 (Nature Chemical Biology, 2023), this text covers potency estimated from few doses for six compounds.

Read-outs that look alike come from different tables or passages of the source.

Common to all, as to set-up: species or system human, MV4-11 + K-562 + COLO205 + SK-N-BE2 + OVCAR-8
The subject of one assay is BUB1. The conditions noted are these: read-out: apparent Kd; compound concentrations:100 nM and 1000 nM (sheet 'Samples'); n = 1.
Another assay concerns CDC42BPA. The conditions noted are these: read-out: apparent Kd; compound concentrations:100 nM and 1000 nM (sheet 'Samples'); n = 1.
The next assay deals with CDC42BPB. The conditions noted are these: read-out: apparent Kd; compound concentrations:100 nM and 1000 nM (sheet 'Samples'); n = 1.
The subject of the next assay is CDC42BPG. The conditions noted are these: read-out: apparent Kd; compound concentrations:100 nM and 1000 nM (sheet 'Samples'); n = 1.
The test system of the next assay is CDC7. Particulars: read-out: apparent Kd; compound concentrations:100 nM and 1000 nM (sheet 'Samples'); n = 1.
The next assay has as its system LATS1. The conditions noted are these: read-out: apparent Kd; compound concentrations:100 nM and 1000 nM (sheet 'Samples'); n = 1.
For the next assay, the system named is MELK. Particulars: read-out: apparent Kd; compound concentrations:100 nM and 1000 nM (sheet 'Samples'); n = 1.
The next assay relates to PIM1. The conditions noted are these: read-out: apparent Kd; compound concentrations:100 nM and 1000 nM (sheet 'Samples'); n = 1.
The subject of a further assay is PKN1. The conditions noted are these: read-out: apparent Kd; compound concentrations:100 nM and 1000 nM (sheet 'Samples'); n = 1.
A further assay relates to PKN2. The conditions noted are these: read-out: apparent Kd; compound concentrations:100 nM and 1000 nM (sheet 'Samples'); n = 1.
Another assay has as its system PRKCA. Particulars: read-out: apparent Kd; compound concentrations:100 nM and 1000 nM (sheet 'Samples'); n = 1.
The next assay deals with PRKCB. Particulars: read-out: apparent Kd; compound concentrations:100 nM and 1000 nM (sheet 'Samples'); n = 1.
Another assay has as its system PRKCD. The conditions noted are these: read-out: apparent Kd; compound concentrations:100 nM and 1000 nM (sheet 'Samples'); n = 1.
The test system of the next assay is PRKCI. The conditions noted are these: read-out: apparent Kd; compound concentrations:100 nM and 1000 nM (sheet 'Samples'); n = 1.
The test system of a further assay is PRKG1. Particulars: read-out: apparent Kd; compound concentrations:100 nM and 1000 nM (sheet 'Samples'); n = 1.
A further assay deals with PRKX. Particulars: read-out: apparent Kd; compound concentrations:100 nM and 1000 nM (sheet 'Samples'); n = 1.
The subject of another assay is ROCK2. Particulars: read-out: apparent Kd; compound concentrations:100 nM and 1000 nM (sheet 'Samples'); n = 1.
In the next assay the test system is RPS6KA4. The conditions noted are these: read-out: apparent Kd; compound concentrations:100 nM and 1000 nM (sheet 'Samples'); n = 1.
The subject of the next assay is RPS6KA5. The conditions noted are these: read-out: apparent Kd; compound concentrations:100 nM and 1000 nM (sheet 'Samples'); n = 1.
The test system of another assay is RPS6KB1. The conditions noted are these: read-out: apparent Kd; compound concentrations:100 nM and 1000 nM (sheet 'Samples'); n = 1.
For another assay, the system named is AURKB. Particulars: read-out: apparent Kd, compound concentrations: 100 nM and 1000 nM (sheet 'Samples'), n = 1.
Another assay relates to BMP2K. Particulars: read-out: apparent Kd; compound concentrations: 100 nM and 1000 nM (sheet 'Samples'), CATDS: 0.35520277596049099; n = 1.
The next assay relates to MYLK3. Particulars: read-out: apparent Kd; compound concentrations: 100 nM and 1000 nM (sheet 'Samples'), CATDS: 0.39880703654606497; n = 1.
The next assay relates to TNIK. Particulars: read-out: apparent Kd; compound concentrations: 100 nM and 1000 nM (sheet 'Samples'), CATDS: 0.27194394843596698; n = 1.
In another assay the test system is AURKA. The conditions noted are these: read-out: apparent Kd; compound concentrations: 100 nM and 1000 nM (sheet 'Samples'), CATDS: 0.171682106860061; n = 1.
The next assay has as its system CDC42. Particulars: read-out: apparent Kd; compound concentrations: 100 nM and 1000 nM (sheet 'Samples'), CATDS: 0.132933221213999; n = 1.
Another assay deals with GSK3A. The conditions noted are these: read-out: apparent Kd; compound concentrations: 100 nM and 1000 nM (sheet 'Samples'), CATDS: 0.398799931633807; n = 1.
The test system of the next assay is GSK3B. Particulars: read-out: apparent Kd; compound concentrations: 100 nM and 1000 nM (sheet 'Samples'), CATDS: 0.29957385679939402; n = 1.
Another assay deals with EIF2AK1. Particulars: read-out: apparent Kd, compound concentrations: 100 nM and 1000 nM (sheet 'Samples'), n = 1.
Another assay has as its system CAMK2B. Particulars: read-out: apparent Kd; compound concentrations: 100 nM and 1000 nM (sheet 'Samples'), CATDS: 0.10460822503909301; n = 1.
For a further assay, the system named is MAP2K5. The conditions noted are these: read-out: apparent Kd; compound concentrations: 100 nM and 1000 nM (sheet 'Samples'), CATDS: 0.13171106930199999; n = 1.
The subject of the next assay is MAP3K4. Particulars: read-out: apparent Kd; compound concentrations: 100 nM and 1000 nM (sheet 'Samples'), CATDS: 6.3313755179161796E-2; n = 1.
The test system of a further assay is MAP4K2. Particulars: read-out: apparent Kd; compound concentrations: 100 nM and 1000 nM (sheet 'Samples'), CATDS: 8.0363217180658503E-2; n = 1.
The subject of another assay is MAP4K3. The conditions noted are these: read-out: apparent Kd; compound concentrations: 100 nM and 1000 nM (sheet 'Samples'), CATDS: 7.0061337897802001E-2; n = 1.
The next assay has as its system NEK2. Particulars: read-out: apparent Kd; compound concentrations: 100 nM and 1000 nM (sheet 'Samples'), CATDS: 7.0707362303254903E-2; n = 1.
For a further assay, the system named is PTK6. The conditions noted are these: read-out: apparent Kd; compound concentrations: 100 nM and 1000 nM (sheet 'Samples'), CATDS: 9.6831640225396698E-2; n = 1.
The subject of a further assay is RIPK3. The conditions noted are these: read-out: apparent Kd; compound concentrations: 100 nM and 1000 nM (sheet 'Samples'), CATDS: 5.9468743018389697E-2; n = 1.
In a further assay the test system is STK3. The conditions noted are these: read-out: apparent Kd; compound concentrations: 100 nM and 1000 nM (sheet 'Samples'), CATDS: 6.0873779479402902E-2; n = 1.
The test system of another assay is STK4. Particulars: read-out: apparent Kd; compound concentrations: 100 nM and 1000 nM (sheet 'Samples'), CATDS: 7.2736683737858396E-2; n = 1.
Another assay concerns YES1. Particulars: read-out: apparent Kd; compound concentrations: 100 nM and 1000 nM (sheet 'Samples'), CATDS: 8.4422564435587905E-2; n = 1.

In the case of `CCn1c(-c2nonc2N)nc2cncc(C(=O)N3CCNCC3)c21.Cl` [SB-759335-B], the potency estimated from few doses with BUB1 is 543 nM; in the assay on CDC42BPA, 1080 nM; with CDC42BPB it was 1640 nM; in the assay with CDC42BPG, 2060 nM; in the assay on CDC7, 2080 nM; with LATS1, 1940 nM. Also, the potency estimated from few doses was 1040 nM in the assay on MELK; 501 nM in the assay with PIM1; 813 nM in the assay on PKN1; 119 nM in the assay on PKN2; 1900 nM with PRKCA; 1510 nM with PRKCB. In addition, the potency estimated from few doses in the assay on PRKCD was 1200 nM; with PRKCI it was 2020 nM; in the assay with PRKG1, 135 nM; with PRKX, 750 nM; with ROCK2, 24.7 nM; in the assay with RPS6KA4, 723 nM. The results for the potency estimated from few doses in the assay on RPS6KA5 and in the assay with RPS6KB1 were 142 nM and 115 nM, respectively.

Turning to `Cn1ccc2ncnc(Oc3ccc(Nc4nc5ccccc5[nH]4)cc3)c21` [TPKI-72], in the assay on AURKB (CATDS: 1), the potency estimated from few doses was 617 nM.

`Nc1cccc(-c2ccc3c(N)n[nH]c3c2)c1` [GSK2193613A]: the values for the potency estimated from few doses in the assay on BMP2K, in the assay with MYLK3 and with TNIK were 1270 nM, 1020 nM and 2310 nM, respectively.

Consider `Cc1[nH]nc2c1N=C(c1ccccc1F)c1cc(C#N)ccc1N2` [RO0275062-000], for which the potency estimated from few doses is 496 nM in the assay with AURKA; 492 nM in the assay with AURKB (CATDS: 0.172202722003443); 1240 nM in the assay on CDC42; 88.7 nM in the assay on GSK3A; 143 nM in the assay on GSK3B.

For the compound `Cn1cc(-c2ccc3c(c2)CCN3C(=O)Cc2cc(F)cc(F)c2F)c2c(N)ncnc21` [GSK2634140A], the potency estimated from few doses in the assay with AURKB (CATDS: 0.49376947402656801) was 1300 nM; in the assay on EIF2AK1 (CATDS: 0.50638977254874895), 1240 nM.

As to `Cn1cc(-c2ccc3c(c2)CCN3C(=O)Cc2ccccc2Cl)c2c(N)ncnc21` [GSK2608885A], the potency estimated from few doses in the assay on AURKB (CATDS: 9.3884210166783694E-2) was 825 nM; in the assay with CAMK2B it was 685 nM; in the assay on EIF2AK1 (CATDS: 6.5022580640831398E-2), 1790 nM; in the assay with MAP2K5, 478 nM; in the assay on MAP3K4 it was 1920 nM; in the assay on MAP4K2 it was 1110 nM. The potency estimated from few doses in the assay on MAP4K3 was 1490 nM; in the assay on NEK2, 1460 nM; in the assay on PTK6, 781 nM; in the assay on RIPK3, 2280 nM; with STK3, 2130 nM; in the assay with STK4, 1370 nM. Also, the potency estimated from few doses in the assay on YES1 was 1000 nM.
